The values that follow come from PubChem BioAssay (EPA / NIEHS).

Results filed as inconclusive are left out. Some structures have more than one record in an assay (separate samples or runs), and their calls can disagree. Calls of active or inactive are those of the source. The calls were made as follows: active = hit-call score of the fitted dose curve at least 0.9, where 1 is the maximum; inconclusive = response in the unintended direction; inactive = score below 0.9.

Test [1] deals with Sodium channel protein type 1 subunit alpha (Rattus norvegicus) (UniProt P04774). Kind of test: NVS_IC_rNaCh_site2: NovaScreen (NVS) Ion Channel Assay for rat Sodium Channel, Site 2 (NaCh) (AID 2283322).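 Also: hit means loss of radioligand binding signal relative to DMSO so AC50 marks displacement.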 A digest of the protocol:
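Membranes: rat forebrain. Format: competitive radioligand displacement, filter separation, scintillation readout, 1 h exposure. Primary screen in duplicate at 25 uM; actives retested in concentration series.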

Test [2] deals with Voltage-gated inwardly rectifying potassium channel KCNH2 (Homo sapiens) (UniProt Q12809). Nature of the test: NVS_IC_hKhERGCh: NovaScreen (NVS) Ion Channel Assay for human Potassium Channel ERG (KhERGCh) (AID 2283333). A digest of the protocol:
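Cell-free radioligand competition binding on hERG protein extracted from CHO cells, read by filter-based scintillation counting 0.75 h after dosing. Primary screen at 25 uM in duplicate, actives followed in concentration series. Signal loss fitted versus DMSO.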

The target of test [3] is Small conductance calcium-activated potassium channel protein 1 (Rattus norvegicus) (UniProt P70606). Nature of the test: NVS_IC_rKCaCh: NovaScreen (NVS) Ion Channel Assay for rat Potassium Channel, Ca2+ Act., VI (KCaCh) (AID 2283336). A digest of the protocol: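 Radioligand binding to rat forebrain membranes, cell-free, read 1 hour after dosing by filter-based scintillation counting. Compounds first run in duplicate at 25 uM, actives then in concentration series; loss of signal vs DMSO indicates displacement.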

A short description of test [4]: NVS_IC_rCaBTZCHL: NovaScreen (NVS) Ion Channel Assay for Calcium Channel, Type L, Benzothiazepine Site (CaBTZCHL) (AID 2283337). In a few lines: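 Competitive displacement of a site-specific radioligand from rat cortex membranes, measured as signal loss against DMSO baseline by filter radiodetection after 1.5 h. Single-point 25 uM primary screen.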
For test [5], the system named is guinea pig Histamine Receptor (H2), gene 100729734. Nature of the test: NVS_GPCR_gH2: NovaScreen (NVS) G Protein-Coupled Receptor Assay for guinea pig Histamine Receptor (H2) (AID 2283342). A digest of the protocol: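 Radioligand displacement on guinea pig striatal membranes, 1 h after dosing, filter-based scintillation counting; loss of signal versus DMSO. Single-point screen at 25 uM in duplicate, then concentration-response up to 50 uM.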

Test [6] deals with rat Glutamate, AMPA Site (AMPA), Gria1 (gene 50592) (UniProt P19490). Kind of test: NVS_LGIC_rAMPA: NovaScreen (NVS) Ligand-Gated Ion Channel Assay for rat Glutamate, AMPA Site (AMPA) (AID 2283324). A digest of the protocol: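 Rat forebrain membranes; radioligand binding read 1 h after dosing by filtration and scintillation counting. Duplicate single-point screen at 25 uM, then concentration-response to 50 uM for threshold hits (e.g. 30% inhibition); loss of signal vs DMSO.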

Test [7] concerns the target human Peripheral-type Benzodiazepine Receptor (PBR), TSPO (gene 706) (UniProt P30536). Nature of the test: NVS_MP_hPBR: NovaScreen (NVS) Membrane Protein Assay for human Peripheral-type Benzodiazepine Receptor (PBR) (AID 2283331).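 Also: hits reduce radioligand binding relative to DMSO baseline.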 A digest of the protocol:
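Radioligand displacement on human colonic cell membranes, 1 h incubation; bound radioactivity by filtration and scintillation counting. Primary screen in duplicate at 25 uM single concentration, actives followed up in concentration series; loss of binding versus DMSO.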

In test [8] the target is rat Glycine Receptor, Strychnine-sensitive (GlyRStrySens), Glra1 (gene 25674) (UniProt P07727). Nature of the test: NVS_LGIC_rGlyRStrySens: NovaScreen (NVS) Ligand-Gated Ion Channel Assay for rat Glycine Receptor, Strychnine-sensitive (GlyRStrySens) (AID 2283341). In a few lines:
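Radioligand displacement on rat spinal cord membranes, 1 hr, filter scintillation read-out. Single-concentration duplicate screen at 25 uM; chemicals meeting threshold (e.g., 30% inhibition) rerun in concentration-response up to 50 uM. Loss of binding fitted versus DMSO.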

In another test the test system is NCBI gene 100848466. Nature of the test: NVS_NR_bPR: NovaScreen (NVS) Nuclear Receptor Binding Assay for bovine Progextron Receptor (PR) (AID 2283343).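 Also: actives lower bound radioligand signal below DMSO meaning displacement of the label.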 A digest of the protocol: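 Bovine uterine membrane preparation; radioligand displacement read by scintillation counting 18 h after dosing. Primary screen single concentration, 25 uM, in duplicate; actives followed up in concentration series. Signal loss versus DMSO baseline.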

The target in test [9] is human Serotonin, 5-Hydroxytryptamine Receptor 3 (5HT3), HTR3A (gene 3359) (UniProt P46098). Kind of test: NVS_LGIC_h5HT3: NovaScreen (NVS) Ligand-Gated Ion Channel Assay for human Serotonin, 5-Hydroxytryptamine Receptor 3 (5HT3) (AID 2283325). A digest of the protocol: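 Radioligand displacement binding to human 5-HT3 from HEK293 membranes, read by filter-based scintillation counting after 1 h. Screen at 25 uM in duplicate; chemicals passing threshold were retested in concentration-response up to 50 uM.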

Test [10] deals with rat Gamma-Aminobutyric Acid Type A Receptor, Non-Selective (GABAR-NonSelective), Gabra1 (gene 29705) (UniProt P62813). Nature of the test: NVS_LGIC_rGABAR_NonSelective: NovaScreen (NVS) Ligand-Gated Ion Channel Assay for rat Gamma-Aminobutyric Acid Type A Receptor, Non-Selective (GABAR-NonSelective) (AID 2283326). In a few lines: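 Radioligand displacement on rat whole-brain extract, 1 h, filter scintillation readout; signal loss fitted versus DMSO. Primary screen in duplicate at 25 uM; hits (e.g. ≥30% inhibition) retested in concentration-response up to 50 uM.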

Test [11] has as its target bovine Gamma-Aminobutyric Acid Type A Receptor BDZ, alpha 5 site (GABARa5), GABRA5 (gene 523515) (UniProt Q08E50). Nature of the test: NVS_LGIC_bGABARa5: NovaScreen (NVS) Ligand-Gated Ion Channel Assay for bovine Gamma-Aminobutyric Acid Type A Receptor BDZ, alpha 5 site (GABARa5) (AID 2283323). In a few lines:
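Radioligand competitive displacement binding on bovine hippocampal membranes, read 1 hr after dosing by filter-based scintillation counting. Primary screen at 25 uM in duplicate; actives (e.g. ≥30% inhibition) then run in concentration-response up to 50 uM.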

In test [12] the target is human Androgen Receptor (AR), AR (gene 367) (UniProt P10275). Nature of the test: NVS_NR_hAR: NovaScreen (NVS) Nuclear Receptor Binding Assay for human Androgen Receptor (AR) (AID 2283332). A digest of the protocol:
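LnCAP cell-free extract; radioligand displacement read by scintillation counting after 20 h. Primary screen single concentration 25 uM in duplicate, actives then run as concentration series; loss-of-signal fitted relative to DMSO baseline.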

Test [13] has as its target rat Peripheral-type Benzodiazepine Receptor (PBR), Tspo (gene 24230) (UniProt P16257). Kind of test: NVS_MP_rPBR: NovaScreen (NVS) Membrane Protein Assay for rat Peripheral-type Benzodiazepine Receptor (PBR) (AID 2283335). A digest of the protocol:
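Radioligand displacement, rat kidney membrane prep, 1 h exposure, filter-based scintillation read; DMSO baseline, loss-of-signal scored. Primary screen at 25 uM in duplicate, actives followed up in concentration series.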

For test [14], the target named is human Constitutive Androstane Receptor (CAR), NR1I3 (gene 9970) (UniProt Q14994). Nature of the test: NVS_NR_hCAR_Agonist: NovaScreen (NVS) Nuclear Receptor Binding Assay for human Constitutive Androstane Receptor Agonism (CAR) (AID 2283328). A digest of the protocol: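 Cell-free TR-FRET binding readout with extracted human CAR protein, read 1 h after dosing. Gain of signal fitted against DMSO baseline. Single-concentration duplicates at 25 uM, then concentration-response up to 50 uM for actives.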
human Constitutive Androstane Receptor (CAR), NR1I3 (gene 9970), sequence (Q14994 whole entry, looked up): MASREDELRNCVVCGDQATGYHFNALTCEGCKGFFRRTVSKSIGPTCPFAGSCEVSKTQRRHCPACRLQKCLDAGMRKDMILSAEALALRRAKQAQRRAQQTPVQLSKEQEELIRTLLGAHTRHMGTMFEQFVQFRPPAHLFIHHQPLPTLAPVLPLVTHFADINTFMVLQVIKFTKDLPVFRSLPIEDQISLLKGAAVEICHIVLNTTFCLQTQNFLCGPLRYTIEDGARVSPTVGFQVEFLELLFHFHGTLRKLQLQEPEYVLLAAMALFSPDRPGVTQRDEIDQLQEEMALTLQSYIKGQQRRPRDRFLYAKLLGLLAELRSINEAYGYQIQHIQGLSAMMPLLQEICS

Small conductance calcium-activated potassium channel protein 1 (Rattus norvegicus), sequence (P70606 whole entry, looked up): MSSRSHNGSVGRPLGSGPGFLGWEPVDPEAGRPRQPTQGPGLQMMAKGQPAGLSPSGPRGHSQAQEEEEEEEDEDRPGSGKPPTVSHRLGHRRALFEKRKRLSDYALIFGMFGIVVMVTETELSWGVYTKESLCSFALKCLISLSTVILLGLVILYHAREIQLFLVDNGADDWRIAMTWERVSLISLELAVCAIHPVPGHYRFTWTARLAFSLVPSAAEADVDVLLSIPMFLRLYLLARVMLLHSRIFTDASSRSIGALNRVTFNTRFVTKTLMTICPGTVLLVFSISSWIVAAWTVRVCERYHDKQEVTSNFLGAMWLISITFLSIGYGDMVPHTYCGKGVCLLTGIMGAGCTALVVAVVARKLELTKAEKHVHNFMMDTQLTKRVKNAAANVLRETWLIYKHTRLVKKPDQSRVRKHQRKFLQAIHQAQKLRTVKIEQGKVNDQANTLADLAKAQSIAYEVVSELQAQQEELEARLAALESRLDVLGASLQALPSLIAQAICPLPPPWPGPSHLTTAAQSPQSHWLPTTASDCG
human Serotonin, 5-Hydroxytryptamine Receptor 3 (5HT3), HTR3A (gene 3359), sequence (P46098 whole entry, looked up): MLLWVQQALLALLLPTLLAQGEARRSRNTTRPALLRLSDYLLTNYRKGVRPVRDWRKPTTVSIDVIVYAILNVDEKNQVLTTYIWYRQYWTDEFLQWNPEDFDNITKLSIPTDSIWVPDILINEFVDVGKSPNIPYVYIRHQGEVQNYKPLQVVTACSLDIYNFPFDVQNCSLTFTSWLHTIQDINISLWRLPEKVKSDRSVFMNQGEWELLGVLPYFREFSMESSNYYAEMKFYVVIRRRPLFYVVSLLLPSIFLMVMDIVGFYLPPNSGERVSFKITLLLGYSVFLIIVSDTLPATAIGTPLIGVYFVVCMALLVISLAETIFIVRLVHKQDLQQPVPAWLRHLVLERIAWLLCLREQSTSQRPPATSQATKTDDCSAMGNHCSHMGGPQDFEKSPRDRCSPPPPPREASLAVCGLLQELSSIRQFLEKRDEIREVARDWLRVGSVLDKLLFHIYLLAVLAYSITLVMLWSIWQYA
human Peripheral-type Benzodiazepine Receptor (PBR), TSPO (gene 706), sequence (P30536 whole entry, looked up): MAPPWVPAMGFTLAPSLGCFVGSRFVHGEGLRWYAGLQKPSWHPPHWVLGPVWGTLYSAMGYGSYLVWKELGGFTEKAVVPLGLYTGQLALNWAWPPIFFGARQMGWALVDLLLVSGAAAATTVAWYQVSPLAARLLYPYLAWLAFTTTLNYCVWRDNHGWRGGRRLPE
rat Glutamate, AMPA Site (AMPA), Gria1 (gene 50592), sequence (P19490 whole entry, looked up): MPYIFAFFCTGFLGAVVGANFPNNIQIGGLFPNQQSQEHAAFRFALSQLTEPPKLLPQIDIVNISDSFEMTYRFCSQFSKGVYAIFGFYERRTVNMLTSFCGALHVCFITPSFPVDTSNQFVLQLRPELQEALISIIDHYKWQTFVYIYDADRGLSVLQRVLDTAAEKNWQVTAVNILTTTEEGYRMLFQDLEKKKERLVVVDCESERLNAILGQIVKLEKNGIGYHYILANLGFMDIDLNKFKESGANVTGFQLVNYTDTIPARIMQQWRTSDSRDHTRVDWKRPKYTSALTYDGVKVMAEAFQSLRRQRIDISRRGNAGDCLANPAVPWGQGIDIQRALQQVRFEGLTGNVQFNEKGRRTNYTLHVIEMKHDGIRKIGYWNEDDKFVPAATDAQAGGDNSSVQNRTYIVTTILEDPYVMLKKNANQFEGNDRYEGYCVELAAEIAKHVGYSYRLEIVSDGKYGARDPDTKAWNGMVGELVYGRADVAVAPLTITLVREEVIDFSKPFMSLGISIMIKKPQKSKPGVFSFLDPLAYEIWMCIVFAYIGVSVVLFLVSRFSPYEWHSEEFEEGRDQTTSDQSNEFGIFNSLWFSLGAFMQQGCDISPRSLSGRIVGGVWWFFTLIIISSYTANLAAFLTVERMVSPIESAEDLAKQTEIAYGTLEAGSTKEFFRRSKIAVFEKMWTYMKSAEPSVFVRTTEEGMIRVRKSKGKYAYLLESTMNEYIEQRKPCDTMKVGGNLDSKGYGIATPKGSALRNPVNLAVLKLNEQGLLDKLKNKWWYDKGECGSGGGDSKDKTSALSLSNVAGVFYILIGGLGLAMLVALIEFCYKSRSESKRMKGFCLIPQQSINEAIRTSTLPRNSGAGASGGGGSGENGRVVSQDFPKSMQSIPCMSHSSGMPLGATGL
Voltage-gated inwardly rectifying potassium channel KCNH2 (Homo sapiens), sequence (Q12809 whole entry, looked up): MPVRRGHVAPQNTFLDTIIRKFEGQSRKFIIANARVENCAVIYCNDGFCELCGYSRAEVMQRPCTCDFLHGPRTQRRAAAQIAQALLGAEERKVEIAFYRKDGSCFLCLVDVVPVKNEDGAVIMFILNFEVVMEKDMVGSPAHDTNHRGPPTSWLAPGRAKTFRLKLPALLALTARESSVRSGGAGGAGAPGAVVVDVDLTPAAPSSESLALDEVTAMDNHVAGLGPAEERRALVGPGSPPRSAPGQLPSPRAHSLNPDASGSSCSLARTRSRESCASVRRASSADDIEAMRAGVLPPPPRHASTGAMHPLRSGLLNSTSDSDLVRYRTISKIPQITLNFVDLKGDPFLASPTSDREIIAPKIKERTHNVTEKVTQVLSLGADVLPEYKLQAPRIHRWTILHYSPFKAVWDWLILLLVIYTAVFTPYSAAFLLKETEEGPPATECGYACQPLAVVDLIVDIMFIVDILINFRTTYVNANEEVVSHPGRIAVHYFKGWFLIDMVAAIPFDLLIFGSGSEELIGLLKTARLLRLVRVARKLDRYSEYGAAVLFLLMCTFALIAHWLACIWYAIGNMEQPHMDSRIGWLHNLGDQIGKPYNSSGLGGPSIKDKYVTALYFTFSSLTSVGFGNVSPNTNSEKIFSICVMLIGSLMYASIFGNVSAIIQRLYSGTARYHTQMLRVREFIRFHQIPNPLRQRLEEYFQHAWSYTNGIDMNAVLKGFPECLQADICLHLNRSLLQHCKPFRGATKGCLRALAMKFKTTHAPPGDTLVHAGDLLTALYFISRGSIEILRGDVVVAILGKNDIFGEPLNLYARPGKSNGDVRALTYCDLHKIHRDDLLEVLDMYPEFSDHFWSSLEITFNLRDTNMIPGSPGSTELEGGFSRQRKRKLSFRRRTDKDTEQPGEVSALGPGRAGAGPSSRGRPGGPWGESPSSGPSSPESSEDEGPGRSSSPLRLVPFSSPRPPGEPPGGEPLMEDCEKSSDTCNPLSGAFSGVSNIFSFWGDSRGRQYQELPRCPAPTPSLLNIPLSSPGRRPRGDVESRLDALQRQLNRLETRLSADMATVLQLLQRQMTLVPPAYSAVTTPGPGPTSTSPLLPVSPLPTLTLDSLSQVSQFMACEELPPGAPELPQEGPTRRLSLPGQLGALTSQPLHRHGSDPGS
rat Peripheral-type Benzodiazepine Receptor (PBR), Tspo (gene 24230), sequence (P16257 whole entry, looked up): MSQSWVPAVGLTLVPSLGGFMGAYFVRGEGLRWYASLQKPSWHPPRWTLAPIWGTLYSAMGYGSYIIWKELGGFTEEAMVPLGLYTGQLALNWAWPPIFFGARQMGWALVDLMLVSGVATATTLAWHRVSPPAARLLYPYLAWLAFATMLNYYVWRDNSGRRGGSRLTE
rat Gamma-Aminobutyric Acid Type A Receptor, Non-Selective (GABAR-NonSelective), Gabra1 (gene 29705), sequence (P62813 whole entry, looked up): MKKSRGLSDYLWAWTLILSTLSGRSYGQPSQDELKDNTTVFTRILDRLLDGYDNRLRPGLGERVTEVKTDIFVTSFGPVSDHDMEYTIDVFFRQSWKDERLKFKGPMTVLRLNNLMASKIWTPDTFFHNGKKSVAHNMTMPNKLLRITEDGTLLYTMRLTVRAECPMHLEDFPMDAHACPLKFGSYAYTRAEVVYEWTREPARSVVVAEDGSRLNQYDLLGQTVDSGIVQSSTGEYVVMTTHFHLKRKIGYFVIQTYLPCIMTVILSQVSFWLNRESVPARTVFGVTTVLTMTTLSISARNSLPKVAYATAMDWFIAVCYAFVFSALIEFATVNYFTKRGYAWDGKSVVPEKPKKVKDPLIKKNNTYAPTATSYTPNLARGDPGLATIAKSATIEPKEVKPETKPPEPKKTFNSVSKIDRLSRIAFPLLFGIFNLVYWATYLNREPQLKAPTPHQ
rat Glycine Receptor, Strychnine-sensitive (GlyRStrySens), Glra1 (gene 25674), sequence (P07727 whole entry, looked up): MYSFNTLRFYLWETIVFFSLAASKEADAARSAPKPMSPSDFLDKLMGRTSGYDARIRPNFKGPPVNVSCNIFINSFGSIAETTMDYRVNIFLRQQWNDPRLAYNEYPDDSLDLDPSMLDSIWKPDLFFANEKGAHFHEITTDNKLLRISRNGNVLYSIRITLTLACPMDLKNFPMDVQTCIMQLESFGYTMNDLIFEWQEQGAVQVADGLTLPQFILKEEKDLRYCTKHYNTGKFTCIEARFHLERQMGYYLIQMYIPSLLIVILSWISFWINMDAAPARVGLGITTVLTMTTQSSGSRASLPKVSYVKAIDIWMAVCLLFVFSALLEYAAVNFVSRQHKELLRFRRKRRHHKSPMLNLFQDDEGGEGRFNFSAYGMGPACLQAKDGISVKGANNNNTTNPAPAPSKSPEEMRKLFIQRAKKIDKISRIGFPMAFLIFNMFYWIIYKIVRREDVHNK

The AC50 is the midpoint of the concentration-response curve, whichever way the signal moves. For the molecule `CN(C)C(=O)NC1(c2ccccc2)CCN(CCC[C@]2(c3ccc(Cl)c(Cl)c3)CCCN(C(=O)c3ccccc3)C2)CC1`, the AC50 was 327 nM (active) in test [1], 1240 nM (active) in [2], 1240 nM (active) in [4] and 16.4 nM (active) in test [5]. Moreover, the outcome in test [3] was inactive.

As for `CCCCC(CC)COP(=O)(OCC(CC)CCCC)OCC(CC)CCCC` (stereo unspecified), the result in test [1] and in test [6] was inactive.

On to `O=Cc1ccccc1C=O`, for which, in test [6], the AC50 was 13500 nM (active).

As to `COC(=O)[C@H]1[C@H]2C[C@@H]3c4[nH]c5cc(OC)ccc5c4CCN3C[C@H]2C[C@@H](OC(=O)c2cc(OC)c(OC)c(OC)c2)[C@@H]1OC`, the AC50 in test [1] is 5490 nM (active); in test [4], 6930 nM (active). For the same molecule, the molecule was classed as inactive in [2].

Turning to `CN(C)C(=O)NC1(c2ccccc2)CCN(CC[C@@]2(c3ccc(F)c(F)c3)CN(C(=O)c3ccccc3)CCO2)CC1`, the concentration at half-maximal activity (AC50) in test [1] was 6430 nM (active); in [4] it was 2200 nM (active); in test [5] it was 276 nM (active).

On to `CCN(CC)CCOc1ccc(C(=C(Cl)c2ccccc2)c2ccccc2)cc1`, for which the AC50 in [1] was 1990 nM (active); in test [7], 672 nM (active); in [4], 1020 nM (active); in test [5] it was 1820 nM (active); in the test with NCBI gene 100848466, 11600 nM (active). The molecule was classed as inactive in [7] and in [8].

With `C/C=C/C=C/C(=O)O`, the call in test [9] was inactive.

As to `COc1ccc(OC(F)(F)F)cc1CN[C@H]1CCCN[C@H]1c1ccccc1`, the AC50 in [1] was 623 nM (active); in [10], 2000 nM (active); in test [4] it was 1240 nM (active); in test [5] it was 7670 nM (active). Moreover, the result in test [6] and in test [3] was inactive.

Regarding `CC(C)c1cccc(C(C)C)c1NC(=O)NS(=O)(=O)c1cc(C(C)(C)O)co1`, the outcome in test [11] was inactive.

Take `Cn1cnc2c1c(=O)[nH]c(=O)n2C`: the result in [1], in [2] and in test [5] was inactive.

Consider `Cc1cc(SC2=C(O)C[C@@](CCc3ccc(N)cc3)(C(C)C)OC2=O)c(C(C)(C)C)cc1CO`, for which the molecule was classed as inactive in [1], in test [6], in [9], in test [2] and in test [13]. For the same molecule, the AC50 in test [12] was 9330 nM (active).

Turning to `CCCCC(CC)COC(=O)CCCCCCCC(=O)OCC(CC)CCCC` (stereo unspecified), the molecule was classed as inactive in [1].

Turning to `CCCCCCCCCCCCCCOS(=O)(=O)O`, in test [9], the AC50 is 25000 nM (active).

Regarding `CC(C)OC(=O)C(C)(C)Oc1ccc(C(=O)c2ccc(Cl)cc2)cc1`, the molecule was called inactive in [14].

In the case of `O=C(O)c1[nH]n(-c2ccc(S(=O)(=O)O)cc2)c(=O)c1N=Nc1ccc(S(=O)(=O)O)cc1`, the call in test [2] was inactive. The AC50 in test [4] is 10400 nM (active).

Turning to `CCCCCCC(CCCCCCCCCCC(=O)OCC(COC(C)=O)OC(C)=O)OC(C)=O` (stereo unspecified), the outcome in [2] was inactive.

Turning to `O=C1OC(c2ccc(O)cc2)(c2ccc(O)cc2)c2ccccc21`, the result in test [3] was inactive.

As for `c1ccc2occc2c1`, the result in [3] was inactive.
